Assay results taken from PubChem BioAssay (NCI).
About 83,000 compounds went through this panel and 20% of them were active in at least one assay; those are over-represented in the sample as a whole.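 Compound tested at a single concentration for 48 hours in 96-well plates; a percent growth value below 10 was scored as active.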 Activity calls are given as the source filed them.

Assays:
Assay in all cases: NCI-60 one-dose screen, 48 h (100 = growth as untreated, 0 = no growth, -100 = all killed)
Settings in all cases: 10 µM unless noted
T-47D breast = system: T-47D breast
BT-549 breast = system: BT-549 breast
MDA-MB-435 melanoma = system: MDA-MB-435 melanoma
SW-620 colon = system: SW-620 colon
MCF7 breast = system: MCF7 breast
HCT-116 colon = system: HCT-116 colon
HCC-2998 colon = system: HCC-2998 colon
KM12 colon = system: KM12 colon

Measured: growth

C/C(=N\NC(=O)CSc1nc2ccccc2c(=O)n1Cc1ccc(S(N)(=O)=O)cc1)c1ccc(F)cc1
inactive: T-47D breast 96.7% | BT-549 breast 112% | MDA-MB-435 melanoma 104% | SW-620 colon 104% | MCF7 breast 96.1% | HCT-116 colon 102% | HCC-2998 colon 112% | KM12 colon 105%

CCCOC(=O)N[C@H]1CCc2c(Cl)c(OC)c(OC)c(OC)c2-c2ccc(SC)c(=O)cc21
inactive: T-47D breast 45.9% | SW-620 colon 20.2% | MCF7 breast 14.7% | HCC-2998 colon 22.6%
active: BT-549 breast 1.4% | MDA-MB-435 melanoma -26.9% | HCT-116 colon 0.896% | KM12 colon -6.7%

Nc1nc(Nc2ccccc2SSc2ccccc2Nc2nc(N)nc(-c3ccc(C(F)(F)F)cc3)n2)nc(-c2ccc(C(F)(F)F)cc2)n1
inactive: T-47D breast 41.7% | BT-549 breast 75.6% | MDA-MB-435 melanoma 74.9% | SW-620 colon 80.4% | MCF7 breast 52.2% | HCT-116 colon 51% | HCC-2998 colon 93.1% | KM12 colon 44.8%

O=C(Cn1c[n+](CC(=O)c2ccc(-c3ccccc3)cc2)c2ccccc21)Nc1cccc2cccnc12
active: BT-549 breast -9.9% | MDA-MB-435 melanoma 7.5% | HCC-2998 colon 6.56% | KM12 colon -31.5%
inactive: T-47D breast 10.8% | SW-620 colon 36.1% | MCF7 breast 12.6% | HCT-116 colon 11.9%

COc1cc2c(=O)n(CCN)c3c4cc5c(cc4ccc3c2cc1OC)OCO5
active: MDA-MB-435 melanoma -91% | SW-620 colon -75.6% | HCT-116 colon -70.9% | KM12 colon -64%
inactive: T-47D breast 27.1% | BT-549 breast 35.2% | MCF7 breast 17.6% | HCC-2998 colon 44.9%

CCCCCCNC(=O)Nc1ccc2cc3ccc(NC(=O)NCCCCCC)cc3nc2c1
inactive: BT-549 breast 89.4% | KM12 colon 19.4%
active: T-47D breast -24.8% | MDA-MB-435 melanoma -83.6% | SW-620 colon -78.1% | MCF7 breast -57.4% | HCT-116 colon -18.9% | HCC-2998 colon -24.5%

N=C(N)c1ccc(OCCCCCCCCCCOc2ccc(C(=N)N)cc2)cc1
active: T-47D breast -59.1% | BT-549 breast -84.5% | MDA-MB-435 melanoma -94.6% | SW-620 colon -91.3% | MCF7 breast -71.7% | HCT-116 colon -99.7% | HCC-2998 colon -94.9% | KM12 colon -87.9%

COc1cc2nc(-c3ccc(C(F)(F)F)cc3)cc(OCCCN3CCCC3)c2cc1OC
active: MDA-MB-435 melanoma -21.1%
inactive: T-47D breast 38.4% | BT-549 breast 28.8% | SW-620 colon 28.6% | MCF7 breast 44.7% | HCT-116 colon 23.6% | HCC-2998 colon 70% | KM12 colon 36.4%

COc1cc(NC(=O)CSc2nc3ccc(C)cc3c(=O)n2Cc2ccccc2)cc(OC)c1OC
inactive: T-47D breast 22.8% | BT-549 breast 53.3% | MDA-MB-435 melanoma 67.3% | SW-620 colon 81.3% | MCF7 breast 71% | HCT-116 colon 43.4% | HCC-2998 colon 76% | KM12 colon 57.9%

O=C(N/N=C/c1ccc(Oc2ccccc2)cc1)c1cnn2c1NC(c1ccccc1)C2 (stereo not given)
active: MDA-MB-435 melanoma 4.46%
inactive: T-47D breast 43% | BT-549 breast 81.1% | SW-620 colon 42.1% | MCF7 breast 17.7% | HCT-116 colon 32.2% | HCC-2998 colon 71.8% | KM12 colon 44.7%

O=S(=O)(NCCCNc1nccc(-c2c(-c3cccc(F)c3)nc3sccn23)n1)c1cccc2ccccc12
inactive: T-47D breast 18.4% | BT-549 breast 65% | MDA-MB-435 melanoma 22.6% | SW-620 colon 42.1% | MCF7 breast 37.4% | HCT-116 colon 32.4% | HCC-2998 colon 16.3% | KM12 colon 26%

CCNC(=O)Oc1ccc(/C(=C(\C)c2ccccc2)c2ccc(OCCN3CCCCC3)cc2)cc1
inactive: T-47D breast 24.1% | BT-549 breast 65.2% | MDA-MB-435 melanoma 65.5% | SW-620 colon 59.1% | MCF7 breast 25.8% | HCT-116 colon 40.5% | HCC-2998 colon 84.9% | KM12 colon 50.8%

Cc1cnc(C(=O)Nc2nc3ccc(S(=O)(=O)Nc4ccc(C5(C(F)(F)F)CC5)cc4)cc3[nH]2)cn1
inactive: T-47D breast 21.6% | BT-549 breast 40.6% | SW-620 colon 15% | MCF7 breast 17.4% | HCT-116 colon 19.5% | HCC-2998 colon 42.4% | KM12 colon 16%
active: MDA-MB-435 melanoma -77.5%

Cn1c(-c2c(N)n(CCCN3CCOCC3)c3nc(C#N)c(C#N)nc23)nc2ccccc21
inactive: T-47D breast 49.9% | BT-549 breast 35.6% | MDA-MB-435 melanoma 79.3% | SW-620 colon 39.7% | MCF7 breast 52.9% | HCT-116 colon 22.7% | HCC-2998 colon 80% | KM12 colon 75.6%

Cc1ccccc1NS(=O)(=O)c1cccc(C(=O)Nc2ccc(Br)cc2)c1
inactive: T-47D breast 25.8% [25 µM] | BT-549 breast 31.2% [25 µM] | MDA-MB-435 melanoma 28.3% [25 µM] | SW-620 colon 58.8% [25 µM] | MCF7 breast 30% [25 µM] | HCT-116 colon 30.5% [25 µM] | HCC-2998 colon 67.3% [25 µM] | KM12 colon 37.1% [25 µM]

Cc1ccc(/C=C(/C#N)n2nnc3cccc(F)c32)cc1
active: MDA-MB-435 melanoma -89.5% | SW-620 colon 1.87% | HCT-116 colon 2.07% | HCC-2998 colon -32.1% | KM12 colon -17.6%
inactive: T-47D breast 21.9% | BT-549 breast 27.1% | MCF7 breast 13.5%

CCOC(=O)c1cc(C(=O)c2cc(OC)cc(OC)c2)n2ccc3ccccc3c12
inactive: T-47D breast 95% | BT-549 breast 74.7% | MDA-MB-435 melanoma 99.5% | SW-620 colon 102% | MCF7 breast 99.2% | HCT-116 colon 84% | HCC-2998 colon 108% | KM12 colon 100%

CCOC(=O)CSc1nc2ccccc2c(=O)n1Cc1ccc(S(N)(=O)=O)cc1
inactive: T-47D breast 102% | BT-549 breast 105% | MDA-MB-435 melanoma 102% | SW-620 colon 98.6% | MCF7 breast 96.7% | HCT-116 colon 102% | HCC-2998 colon 109% | KM12 colon 104%

O=C(/C=C(/C=C/c1csc2ccccc12)OB(F)F)/C=C/c1csc2ccccc12
active: BT-549 breast 4.74% | MDA-MB-435 melanoma -18.6% | SW-620 colon 5.19% | HCT-116 colon -57.7%
inactive: T-47D breast 38.4% | MCF7 breast 39.9% | HCC-2998 colon 92% | KM12 colon 37.7%

C=C1C(=O)O[C@H]2[C@H]1CC/C(C(=O)NCCCCCNC(=O)/C1=C/CC[C@@]3(C)O[C@H]3[C@H]3OC(=O)C(=C)[C@@H]3CC1)=C\CC[C@@]1(C)O[C@@H]21
inactive: T-47D breast 94.2% | BT-549 breast 98.2% | MDA-MB-435 melanoma 105% | SW-620 colon 101% | MCF7 breast 88.2% | HCT-116 colon 87% | HCC-2998 colon 105% | KM12 colon 103%

CCOC(=O)/C(C#N)=C1/NNC(=Nc2cccnc2)S1
inactive: T-47D breast 88.7% | BT-549 breast 103% | MDA-MB-435 melanoma 99.2% | SW-620 colon 94.9% | MCF7 breast 106% | HCT-116 colon 91.9% | HCC-2998 colon 113% | KM12 colon 102%

O=C(C[n+]1cccc2ccccc21)c1ccc(O)c(O)c1
active: HCT-116 colon 5.16%
inactive: T-47D breast 42% | BT-549 breast 65.7% | MDA-MB-435 melanoma 88.1% | SW-620 colon 23.8% | MCF7 breast 21.8% | HCC-2998 colon 90.4% | KM12 colon 100%

CCc1ccc(CNc2ccc(N3CCOCC3)c(C(=O)O)c2)cc1
inactive: T-47D breast 86.3% | BT-549 breast 105% | MDA-MB-435 melanoma 108% | SW-620 colon 111% | MCF7 breast 86.2% | HCT-116 colon 86.1% | HCC-2998 colon 104% | KM12 colon 106%

COc1ccc(C(=O)Cn2c(C(=O)c3ccccc3)nc3ccccc32)cc1
active: MDA-MB-435 melanoma -43.3%
inactive: T-47D breast 38.1% | BT-549 breast 51.7% | SW-620 colon 10.6% | MCF7 breast 17.5% | HCT-116 colon 15.7% | HCC-2998 colon 26.5% | KM12 colon 20.4%

COc1ccc(OC)c(-c2cc(-c3ccc(Cl)cc3)c3c(N)c(C(=O)c4ccc(Cl)cc4)sc3n2)c1
inactive: T-47D breast 87.2% | BT-549 breast 84.1% | MDA-MB-435 melanoma 107% | SW-620 colon 112% | MCF7 breast 86.2% | HCT-116 colon 95.7% | HCC-2998 colon 100% | KM12 colon 100%

Cc1ccc(NC(=O)Cc2ccc(/C=C/C(=O)c3ncc[nH]3)cc2)cc1
active: HCT-116 colon 8.97%
inactive: T-47D breast 38.9% | BT-549 breast 48.9% | MDA-MB-435 melanoma 28.7% | SW-620 colon 11.7% | MCF7 breast 14.5% | HCC-2998 colon 98% | KM12 colon 11.3%

COc1cc2nc(-c3ccc(Cl)cc3)cc(OCCCN3CCC(O)CC3)c2cc1OC
inactive: T-47D breast 44.3% | BT-549 breast 34.9% | SW-620 colon 51.2% | MCF7 breast 48.9% | HCT-116 colon 17.9% | HCC-2998 colon 69.9% | KM12 colon 37.2%
active: MDA-MB-435 melanoma -10.7%

O=C(O)c1ccc2c(c1)C(=O)N(Cc1ccccc1)C2=O
inactive: T-47D breast 95.8% | BT-549 breast 98.6% | MDA-MB-435 melanoma 106% | SW-620 colon 98.6% | MCF7 breast 95.3% | HCT-116 colon 96.8% | HCC-2998 colon 99.2% | KM12 colon 104%

CCCCOc1ccc(/C(C)=N/Nc2cc(C)nc3ccc(Br)cc23)cc1
active: SW-620 colon 5.89%
inactive: T-47D breast 85.5% | BT-549 breast 107% | MDA-MB-435 melanoma 92.8% | MCF7 breast 21.3% | HCT-116 colon 27.7% | HCC-2998 colon 45.8% | KM12 colon 62.9%

COc1cc(CC(=O)c2ccc(O)c(OC)c2)ccc1O
inactive: T-47D breast 89.6% | BT-549 breast 110% | MDA-MB-435 melanoma 112% | SW-620 colon 102% | MCF7 breast 96.9% | HCT-116 colon 100% | HCC-2998 colon 103% | KM12 colon 103%
